Test results reported in the supplement of paper PMC3545927.
Some of the results follow. The hit rate among all sequences tested is not known here.

B1: HC38 (peptide)
chain: CAMEECNQHLAGNASASA
B2: FS-2895 (peptide)
chain: CARCARSSFTAGNASASA
B3: HC409 (peptide)
chain: CAVPAKSVCGAGNASASA
B4: HC450 (peptide)
chain: CALHCPTDCFAGNASASA
B5: HC1608 (peptide)
chain: CAHSYSPGEIAGNASASA
B6: HC382 (peptide)
chain: CAYHHKFNSSAGNASASA
B7: FS-1590 (peptide)
chain: CAGPGREDRFAGNASASA
B8: FS-306 (peptide)
chain: CATVGRVKRFAGNASASA
B9: HC1654 (peptide)
chain: CAARPRWIWFAGNASASA
B10: FS-1308 (peptide)
chain: CAARNRQKRFAGNASASA
B11: HC957 (peptide)
chain: CAVCARAQAPAGNASASA
B12: HC1437 (peptide)
chain: CAPIDTTIMAAGNASASA
B13: HC1690 (peptide)
chain: CAMVECSQHLAGNASASA
B14: HC2115 (peptide)
chain: CAHDVVCCSMAGNASASA
B15: HC2014 (peptide)
chain: CAVKCCSMSYAGNASASA
B16: HC1570 (peptide)
chain: CATARHTPVNAGNASASA
B17: FS-1249 (peptide)
chain: CAQLRRYPRNAGNASASA
B18: HC372 (peptide)
chain: CANSTALNCNAGNASASA
B19: FS-284 (peptide)
chain: CAQLRRLKRNAGNASASA
B20: FS-1372 (peptide)
chain: CALSFRLKRNAGNASASA
B21: HC255 (peptide)
chain: CAASAYQVRNAGNASASA
B22: HC289 (peptide)
chain: CAQLRRHIDLAGNASASA
B23: HC1561 (peptide)
chain: CAVYYLTRDPAGNASASA
B24: HC1232 (peptide)
chain: CAEEVSFRVGAGNASASA
B25: HC2158 (peptide)
chain: CATVVTSTWVAGNASASA
B26: HC1430 (peptide)
chain: CAINSVWKDLAGNASASA
B27: FS-586 (peptide)
chain: CAFCCRKKRRAGNASASA
B28: FS-249 (peptide)
chain: CAHSERKKRRAGNASASA
B29: HC1297 (peptide)
chain: CAEILRKSRRAGNASASA
B30: HC339 (peptide)
chain: CAAGIAYFSMAGNASASA
B31: FS-124 (peptide)
chain: CAGGSRWRRSAGNASASA
B32: FS-139 (peptide)
chain: CAQGNRWRRSAGNASASA
B33: HC806 (peptide)
chain: CAITYSTYGKAGNASASA
B34: FS-395 (peptide)
chain: CAAGQRLRRDAGNASASA
B35: FS-644 (peptide)
chain: CAAVPRLRRDAGNASASA
B36: FS-753 (peptide)
chain: CACVPRMRRPAGNASASA
B37: FS-11 (peptide)
chain: CAAVGRAGRDAGNASASA
B38: HC2116 (peptide)
chain: CAGDVVCCSMAGNASASA
B39: HC81 (peptide)
chain: CAVVCASMSYAGNASASA
B40: HC231 (peptide)
chain: CAGAPLGGAAAGNASASA
B41: FS-381 (peptide)
chain: CASQRRKRRAAGNASASA
B42: HC346 (peptide)
chain: CAVLVVLLLFAGNASASA
B43: FS-1178 (peptide)
chain: CAVLVRKRRAAGNASASA
B44: HC991 (peptide)
chain: CAVLVGGVLAAGNASASA
B45: FS-47 (peptide)
chain: CAKSYRKRRAAGNASASA
B46: FS-26 (peptide)
chain: CAGGPRKRRAAGNASASA

Target: furin, P09958
Sequence (P09958 whole entry): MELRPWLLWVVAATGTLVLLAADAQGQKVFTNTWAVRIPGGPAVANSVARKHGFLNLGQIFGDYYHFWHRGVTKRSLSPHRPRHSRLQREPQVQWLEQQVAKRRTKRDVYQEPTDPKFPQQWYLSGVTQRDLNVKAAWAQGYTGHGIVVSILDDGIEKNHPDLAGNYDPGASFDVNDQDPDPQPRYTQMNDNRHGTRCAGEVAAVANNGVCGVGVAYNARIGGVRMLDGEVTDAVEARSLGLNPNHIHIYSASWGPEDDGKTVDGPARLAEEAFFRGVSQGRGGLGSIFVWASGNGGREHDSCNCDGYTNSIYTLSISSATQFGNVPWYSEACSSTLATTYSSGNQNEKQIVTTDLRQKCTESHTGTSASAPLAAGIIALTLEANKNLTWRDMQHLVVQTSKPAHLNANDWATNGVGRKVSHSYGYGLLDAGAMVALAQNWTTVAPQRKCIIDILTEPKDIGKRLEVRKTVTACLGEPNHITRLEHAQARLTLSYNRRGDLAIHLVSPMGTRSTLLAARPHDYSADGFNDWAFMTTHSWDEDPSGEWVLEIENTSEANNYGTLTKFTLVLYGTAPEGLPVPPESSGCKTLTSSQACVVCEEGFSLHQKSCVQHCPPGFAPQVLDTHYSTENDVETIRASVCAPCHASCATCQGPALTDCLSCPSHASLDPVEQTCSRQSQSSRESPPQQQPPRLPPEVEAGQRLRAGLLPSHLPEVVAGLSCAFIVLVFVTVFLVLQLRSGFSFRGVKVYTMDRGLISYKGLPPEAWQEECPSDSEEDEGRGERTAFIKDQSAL
Test: furin cleavage Z-score vs untreated control; higher = more cleavage, active = 3.5 or more, inactive = 1 or less, 8 variable residues between constant flanks
Method in brief: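 Peptides 8 residues long, fused to a cDNA oligonucleotide, were fixed to magnetic beads by the N-terminus and exposed to purified furin. The 0.01 ml reactions contained 50 mM HEPES pH 7.5 with CaCl2 and NaCl at 1:10 enzyme:substrate and ran 7.5, 15 or 30 min. For the cleavage Z-score, log counts of sequenced released DNA were compared with furin-free reactions, lowess-adjusted and scaled by median absolute deviation.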

Sequence	furin cleavage Z-score (7.5 min)	furin cleavage Z-score (15 min)	furin cleavage Z-score (30 min)
B1	0.469 (inactive)	2.66	0.708 (inactive)
B2	-1.39 (inactive)	-0.507 (inactive)	-0.615 (inactive)
B3	-1.6 (inactive)	0.783 (inactive)	-0.986 (inactive)
B4	0.987 (inactive)	-0.346 (inactive)	0.0192 (inactive)
B5	-0.391 (inactive)	-1.22 (inactive)	-0.845 (inactive)
B6	-0.863 (inactive)	-0.739 (inactive)	-0.583 (inactive)
B7	0.0501 (inactive)	-0.782 (inactive)	0.43 (inactive)
B8	9.9 (active)	9.6 (active)	9.08 (active)
B9	0.126 (inactive)	1.51	1.36
B10	9.16 (active)	10.4 (active)	8.81 (active)
B11	-0.611 (inactive)	-0.626 (inactive)	0.901 (inactive)
B12	-1.63 (inactive)	0.33 (inactive)	-1.75 (inactive)
B13	1.97	0.64 (inactive)	0.696 (inactive)
B14	-0.409 (inactive)	-0.66 (inactive)	0.0366 (inactive)
B15	-0.221 (inactive)	0.288 (inactive)	-1.16 (inactive)
B16	-0.556 (inactive)	-0.38 (inactive)	-0.627 (inactive)
B17	10 (active)	10.4 (active)	8.2 (active)
B18	1.61	1.23	0.944 (inactive)
B19	13 (active)	12.1 (active)	9.76 (active)
B20	12.3 (active)	11.1 (active)	9.61 (active)
B21	2.82	-0.339 (inactive)	0.446 (inactive)
B22	-1.12 (inactive)	0.114 (inactive)	0.176 (inactive)
B23	-0.916 (inactive)	-0.905 (inactive)	-0.163 (inactive)

Sequence	furin cleavage Z-score (7.5 min)	furin cleavage Z-score (15 min)	furin cleavage Z-score (30 min)
B24	0.0764 (inactive)	1.08	-0.114 (inactive)
B25	0.721 (inactive)	0.128 (inactive)	0.308 (inactive)
B26	0.0949 (inactive)	0.0646 (inactive)	0.992 (inactive)
B27	3.8 (active)	4.73 (active)	5.93 (active)
B28	8.63 (active)	10.6 (active)	10.2 (active)
B29	-0.468 (inactive)	1.48	-0.599 (inactive)
B30	-0.0596 (inactive)	0.534 (inactive)	-0.966 (inactive)
B31	6.79 (active)	5.09 (active)	5.21 (active)
B32	14.1 (active)	13 (active)	9.79 (active)
B33	0.0361 (inactive)	-1.76 (inactive)	1.03
B34	12 (active)	10.2 (active)	8.42 (active)
B35	11.8 (active)	12.1 (active)	8.75 (active)
B36	0.288 (inactive)	-2.19 (inactive)	0.777 (inactive)
B37	0.567 (inactive)	1.42	0.637 (inactive)
B38	0.0391 (inactive)	-0.825 (inactive)	-0.011 (inactive)
B39	0.42 (inactive)	1.25	-0.0546 (inactive)
B40	-0.433 (inactive)	-0.224 (inactive)	-0.596 (inactive)
B41	6.33 (active)	6.94 (active)	4.52 (active)
B42	-1.01 (inactive)	-0.224 (inactive)	-0.108 (inactive)
B43	12 (active)	12.9 (active)	8.97 (active)
B44	-0.269 (inactive)	-2.26 (inactive)	-1.24 (inactive)
B45	9.96 (active)	10.6 (active)	7.5 (active)
B46	5.06 (active)	5.01 (active)	3.88 (active)
